HCV inhibitor – blocks hepatitis C virus; Huh7.5.1 HCVcc-Cre infection, luciferase reporter, 44 h; Potency, µM (highest dose often 41.8 µM), without a hit: top-dose activity change, negative = inhibition, hits mostly inhibitors; hit rate 3.4% among 340,000; AID 651820; note: potency is the fitted concentration of half-maximal effect
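Antiviral activity was scored by luciferase reporter output from cells infected with HCVcc-Cre (~0.5 moi) in presence of compound, 44 h infection period, cells seeded 1,000/well 4 h prior.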
HCMV antiviral – inhibitors of human cytomegalovirus | HFF cells, HCMV-luciferase reporter, 72 h; hits give low values | activity change, negative = inhibition, % at 57.5 µM | hit rate 4.5% among 410,000 | AID 1259415; in the data active = activity change below about -60%; inconclusive = no clear call, values can overlap the other calls; inactive = above about -39%
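Two compound doses tested in HFFs infected with HCMV-luciferase, MOI 1 PFU/cell, 72 h at 37C. Lysate luminescence read with OneGlo; data normalized against buffer-only and 10uM Salinomycin inhibitor controls.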
Pf growth 48h – inhibits P. falciparum growth in the first generation, 48 h; P. falciparum luciferase growth in erythrocytes, 48 h; Potency, µM (top dose mostly 28.7 µM), inactives show at the top dose activity change, negative = inhibition, actives largely listed as inhibitors; hit rate 5.9% among 310,000; AID 504832; note: potency is the fitted concentration of half-maximal effect
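Parasite viability was followed by luminescence of a genomically integrated firefly luciferase. Cultures held 0.1% parasitemia at 2% hematocrit (final), incubated under 5% CO2 at 37 C.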
Pf growth 96h – P. falciparum growth inhibition at 96 hours | Potency, µM (highest dose often 28.7 µM), without a hit: at the top dose activity change, negative = inhibition, most hits filed as inhibitors | hit rate 6.9% among 320,000 | P. falciparum luciferase reporter growth, 96 h; note: potency is the fitted concentration of half-maximal effect
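Plates of compound plus infected erythrocytes (2% hematocrit, 0.05% parasitemia final) incubate 96 hours, 37 C, 5% CO2. Detection reagent added; reduced luminescence from the parasites' luciferase reporter flags inhibition.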
* hit, by the source's call; i = inactive; ? = inconclusive; nt = not tested or not shown; + = active, no number; ! = not active in a repeat; [ ] = remark or other dose. Sampled rows, rich in hits. Any-hit rate of the full collection: about 13%. Unless noted, calls come from the whole dose curve; as a rule, active = well fitted inhibition curve with a large enough effect; inconclusive = small, poorly fitted or top-dose-only effect, or another doubt; inactive = no such curve, though single readings can be large or run the other way. % is set by controls: 0 for no effect and ±100 for the full control effect.

SMILES	HCV inhibitor	HCMV antiviral	Pf growth 48h	Pf growth 96h
CC(Oc1ccc(Cl)cc1)C(=O)Nc1cccc(S(=O)(=O)N2CCCC2)c1 (centres undefined)	nt	-11	nt	nt
CCc1ccc(CNC(=O)c2ccc3c(Cl)c4c(nc3c2)CCCC4)cc1	nt	-26	nt	nt
CCCNC(=O)c1cnc2sc(N3CCCCCC3)nn2c1=O	nt	-19	nt	nt
O=C(O)/C=C/C(=O)Nc1ccc(S(=O)(=O)Nc2nccs2)cc1	13%	15	41%	1.7µM*
CCN1CCN(C(=S)NCCc2ccccc2)CC1	-21%	45	49%	38%
Cc1cc(C)cc(-n2c(SCC(=O)N3CCc4ccccc43)nc3c([nH]c4ccccc43)c2=O)c1	nt	15	nt	nt
CC(C)(C)OC(=O)N1CCC[C@H]1c1nnc(SCc2ccccc2Cl)o1	0%	10	?	?
CCOc1ccc(Br)cc1C(=O)Nc1ccc(C(=O)NCC(C)C)cc1	?	-80*	?	?
Cc1occc1-c1nnc(SCC(=O)N2CCOCC2)n1Cc1ccco1	11%	37	9%	0%
CCc1ccc(CNC(=O)CSc2cc(=O)n(C)c3ccc(Cl)cc23)cc1	nt	0	nt	nt
CCOc1ccccc1C(=O)N1CC(=O)Nc2ccc(Cl)cc2C1c1ccccc1 (centres undefined)	nt	14	nt	nt
CC(C)(C)c1ccc(OCCC(=O)Nc2cccc(S(=O)(=O)NC3=NCCCCC3)c2)cc1	14µM*	-60*	12µM*	?
CCOc1ccc(NC(=O)CSc2nnc(CNC(=O)C34CC5CC(CC(C5)C3)C4)n2CC)cc1	nt	-13	nt	nt
CCC12CN3CC(C)(CN(C1)C3c1c(C)n(C)c3ccccc13)C2=O (centres undefined)	nt	0	nt	nt
CCCCCn1c(N)c(-c2nc3ccccc3s2)c2c([N+](=O)[O-])nn(C)c(=O)c21	?	41	?	5.2µM*
O/N=C/c1cccc[n+]1CCCCCC[n+]1ccccc1/C=N/O	19%	25	?	?
O=C(NCCc1ccccc1)c1cc(S(=O)(=O)N2CCCC2)ccc1F	-27%	+	11%	?
O=C1OC(c2ccccc2)=C/C1=C/N1CCOCC1	-13%	36	159%	?
COC(=O)c1cc(=O)n(CCc2ccccc2F)c(=Nc2ccc(F)c(Cl)c2)s1	7.9µM*	?	nt	-17%
Cn1c2c(c(=O)n(C)c1=O)C(c1cccc(O)c1)CC(=O)N2 (centres undefined)	nt	7	nt	nt
CN(C)c1ccc(Nc2nc(N)c([N+](=O)[O-])c(N3CCOCC3)n2)cc1	?	?	?	10µM*
Cc1cc2ncn(C(=O)N3CCCCC3)c2cc1C	12%	15	8%	13µM*
CCNC(=O)NC(=O)CSc1ccc(S(=O)(=O)N(C)C2CCCCC2)cn1	-1%	-6	12µM*	9.3µM*
CC(=Nc1ccccc1)C1=C(O)C(Cc2ccc(F)cc2)NC1=O (centres undefined)	nt	-10	nt	nt
O=C(NC1CC1)c1ccc(Cn2c(SCc3cccc(F)c3)nc3cccnc32)cc1	nt	-31	nt	nt
SMILES	HCV inhibitor	HCMV antiviral	Pf growth 48h	Pf growth 96h
Cc1ccc(OCC(=O)Nc2ccc(OCc3cc(=O)n4cccc(C)c4n3)cc2)cc1C	nt	-13	nt	nt
CCOC(=O)c1sc(-c2ccccc2)cc1NC(=O)Nc1ccccc1	10µM*	-36	0%	?
Cc1ccc(NC(=O)c2c(C)oc3ncnc(N4CCCCC4)c23)c(C)c1	nt	-20	nt	nt
CCc1ccccc1NC(=O)N1CCN(c2cc(-c3noc(C)n3)ccc2C)CC1	nt	4	nt	nt
O=C(N/N=C/c1ccc[nH]1)c1cccc([N+](=O)[O-])c1	3.5µM*	-5	37%	-9%
O=C(CN1CCN(S(=O)(=O)c2cccs2)CC1)NCC1CCCCC1	-3%	3	?	?
O=C(CNS(=O)(=O)c1cccs1)NCCc1ccc(Cl)cc1	1%	-12	6%	13µM*
CC(C)c1ccc(NC(=O)CN2C(=O)c3cccc4cccc2c34)cc1	nt	-11	nt	nt
CC(C)Cn1cc(NC(=O)NCc2ccc(Cl)cc2)c2ccccc2c1=O	nt	-105*	nt	nt
COc1ccc2oc(=O)c(-c3cn4c(n3)sc3cc(F)ccc34)cc2c1	nt	-29	nt	nt
O=C(O)c1ccc(NC(=O)c2cn(-c3ccccc3)nc2-c2ccc(Br)cc2)cc1	10%	-64*!	-4%	160%[5.75 µM]
CCn1c(SCC(=O)Nc2ccccc2F)nnc1-c1ccoc1C	-4%	0	7%	?
